# The supplement of paper PMC8728848
# Only a selection was taken, and the strongest signals are over-represented in it overall.
# B1: Thrombomodulin (Mus musculus) (protein)
# chain: ALAKLQPTGSQCVEHECFALFQGPATFLDASQACQRLQGHLMTVRSSVAADVISLLLSQSSMDLGPWIGLQLPQGCDDPVHLGPLRGFQWVTGDNHTSYSRWARPNDQTAPLCGPLCVTVSTATEAAPGEPAWEEKPCETETQGFLCEFYFTASC
# Tests used:
# Experiment in all cases: glycan array binding signal (z-score within array); higher = stronger binding
# Details in all cases: glycan notation: IUPAC condensed, linker removed
# Fuc(a1-2)Gal(b1-4)Glc6S = biological target: Fuc(a1-2)Gal(b1-4)Glc6S
# How it was run: (§1)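 From the Consortium for Functional Glycomics database, 3228 arrays were curated, keeping only those whose protein sequence was available. Binding is given as a within-array Z-score averaged across arrays sharing a protein sequence and across linkers. Negative Z-scores can be read as non-binding.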
# [1] = biological target: Fuc(a1-2)Gal3S(b1-4)GlcNAc
# How it was run: as §1
# [2] = biological target: Fuc(a1-2)Gal6S(b1-4)Glc6S
# How it was run: as §1
# [3] = biological target: Fuc(a1-2)[Gal(a1-3)]Gal(b1-4)GlcNAc(b1-3)[Fuc(a1-2)[Gal(a1-3)]Gal(b1-4)GlcNAc(b1-6)]GalNAc
# How it was run: as §1
# [4] = biological target: Fuc(a1-3)[Gal(b1-4)]GlcNAc(b1-3)Gal(b1-4)[Fuc(a1-3)]GlcNAc(b1-3)Gal(b1-4)[Fuc(a1-3)]GlcNAc
# How it was run: as §1
# [5] = biological target: Fuc(a1-3)[Gal3S(b1-4)]GlcNAc6S
# How it was run: as §1
# Fuc(a1-4)GlcNAc = biological target: Fuc(a1-4)GlcNAc
# How it was run: as §1
# Gal(a1-3)Gal(b1-3)GlcNAc = biological target: Gal(a1-3)Gal(b1-3)GlcNAc
# How it was run: as §1
# [6] = biological target: Gal(a1-3)Gal(b1-3)[Fuc(a1-4)]GlcNAc(b1-2)Man(a1-3)[Gal(a1-3)Gal(b1-3)[Fuc(a1-4)]GlcNAc(b1-2)Man(a1-6)]Man(b1-4)GlcNAc(b1-4)GlcNAc
# How it was run: as §1
# [7] = biological target: Gal(a1-3)Gal(b1-4)[Fuc(a1-3)]GlcNAc(b1-2)Man(a1-3)[Gal(a1-3)Gal(b1-4)[Fuc(a1-3)]GlcNAc(b1-2)Man(a1-6)]Man(b1-4)GlcNAc(b1-4)GlcNAc
# How it was run: as §1
# [8] = biological target: Gal(a1-3)[Gal(a1-4)]Gal(b1-4)GlcNAc
# How it was run: as §1
# [9] = biological target: Gal(b1-3)GalNAc(b1-3)Gal(a1-4)Gal(b1-4)Glc
# How it was run: as §1
# [10] = biological target: Gal(b1-3)GlcNAc(b1-3)Gal(b1-3)GlcNAc
# How it was run: as §1
# [11] = biological target: Gal(b1-3)GlcNAc(b1-3)Gal(b1-4)GlcNAc(b1-2)Man(a1-3)[Gal(b1-3)GlcNAc(b1-3)Gal(b1-4)GlcNAc(b1-2)Man(a1-6)]Man(b1-4)GlcNAc(b1-4)GlcNAc
# How it was run: as §1
# [12] = biological target: Gal(b1-3)GlcNAc(b1-3)Gal(b1-4)GlcNAc(b1-6)[Gal(b1-3)GlcNAc(b1-3)]Gal(b1-4)Glc
# How it was run: as §1
# [13] = biological target: Gal(b1-3)GlcNAc(b1-6)[Gal(b1-3)]GalNAc
# How it was run: as §1
# [14] = biological target: Gal(b1-3)[Fuc(a1-4)]GlcNAc(b1-2)Man(a1-3)[Gal(b1-3)[Fuc(a1-4)]GlcNAc(b1-2)Man(a1-6)]Man(b1-4)GlcNAc(b1-4)[Fuc(a1-6)]GlcNAc
# How it was run: as §1
# [15] = biological target: Gal(b1-4)GlcNAc(b1-2)Man(a1-6)[Man(a1-3)]Man(b1-4)GlcNAc(b1-4)GlcNAc
# How it was run: as §1
# [16] = biological target: Gal(b1-4)GlcNAc(b1-3)Gal(b1-4)GlcNAc(b1-2)Man(a1-3)[Gal(b1-4)GlcNAc(b1-3)Gal(b1-4)GlcNAc(b1-2)Man(a1-6)]Man(b1-4)GlcNAc(b1-4)GlcNAc
# How it was run: as §1
# [17] = biological target: Gal(b1-4)GlcNAc(b1-3)Gal(b1-4)GlcNAc(b1-2)[Gal(b1-4)GlcNAc(b1-3)Gal(b1-4)GlcNAc(b1-6)]Man(a1-6)[Gal(b1-4)GlcNAc(b1-3)Gal(b1-4)GlcNAc(b1-2)Man(a1-3)]Man(b1-4)GlcNAc(b1-4)[Fuc(a1-6)]GlcNAc
# How it was run: as §1
# [18] = biological target: Gal(b1-4)GlcNAc(b1-3)Gal(b1-4)[Fuc(a1-3)]GlcNAc(b1-3)Gal(b1-4)[Fuc(a1-3)]GlcNAc
# How it was run: as §1
# [19] = biological target: Gal(b1-4)GlcNAc(b1-3)[GlcNAc(b1-6)]Gal(b1-4)GlcNAc
# How it was run: as §1
# [20] = biological target: Gal(b1-4)GlcNAc(b1-6)Gal(b1-4)GlcNAc
# How it was run: as §1
# [21] = biological target: Gal(b1-4)GlcNAc(b1-6)[Gal(b1-3)]GalNAc
# How it was run: as §1
# Gal3S(b1-3)GlcNAc = biological target: Gal3S(b1-3)GlcNAc
# How it was run: as §1
# [22] = biological target: Gal3S(b1-4)[Fuc(a1-3)]Glc6S
# How it was run: as §1
# GalNAc(a1-3)Gal = biological target: GalNAc(a1-3)Gal
# How it was run: as §1
# GalNAc(b1-3)GlcNAc = biological target: GalNAc(b1-3)GlcNAc
# How it was run: as §1
# GalNAc(b1-4)GlcNAc = biological target: GalNAc(b1-4)GlcNAc
# How it was run: as §1
# GalNAc6S(b1-4)GlcNAc = biological target: GalNAc6S(b1-4)GlcNAc
# How it was run: as §1
# [23] = biological target: GlcNAc(a1-3)Gal(b1-4)GlcNAc
# How it was run: as §1
# [24] = biological target: GlcNAc(a1-4)Gal(b1-4)GlcNAc(b1-3)Gal(b1-4)[Fuc(a1-3)]GlcNAc(b1-3)Gal(b1-4)[Fuc(a1-3)]GlcNAc
# How it was run: as §1
# [25] = biological target: GlcNAc(b1-2)Man(a1-3)[GlcNAc(b1-4)][GlcNAc(b1-2)Man(a1-6)]Man(b1-4)GlcNAc(b1-4)[Fuc(a1-6)]GlcNAc
# How it was run: as §1
# [26] = biological target: GlcNAc(b1-2)[GlcNAc(b1-4)]Man(a1-3)[GlcNAc(b1-4)][GlcNAc(b1-2)Man(a1-6)]Man(b1-4)GlcNAc(b1-4)GlcNAc
# How it was run: as §1
# [27] = biological target: Man(a1-2)Man(a1-2)Man(a1-6)[Man(a1-3)]Man
# How it was run: as §1
# Man(a1-3)[Man(a1-6)]Man = biological target: Man(a1-3)[Man(a1-6)]Man
# How it was run: as §1
# [28] = biological target: Man(a1-3)[Man(a1-6)]Man(a1-6)[Man(a1-3)]Man(b1-4)GlcNAc(b1-4)GlcNAc
# How it was run: as §1
# Neu5Ac(a2-3)Gal = biological target: Neu5Ac(a2-3)Gal
# How it was run: as §1
# [29] = biological target: Neu5Ac(a2-3)Gal(b1-3)GalNAc
# How it was run: as §1
# [30] = biological target: Neu5Ac(a2-3)Gal(b1-3)GalNAc(b1-4)[Neu5Ac(a2-3)]Gal(b1-4)Glc
# How it was run: as §1
# [31] = biological target: Neu5Ac(a2-3)Gal(b1-3)GlcNAc(b1-3)GalNAc
# How it was run: as §1
# [32] = biological target: Neu5Ac(a2-3)Gal(b1-3)GlcNAc(b1-6)GalNAc
# How it was run: as §1
# Neu5Ac(a2-3)Gal(b1-4)Glc = biological target: Neu5Ac(a2-3)Gal(b1-4)Glc
# How it was run: as §1
# [33] = biological target: Neu5Ac(a2-3)Gal(b1-4)GlcNAc(b1-6)[Gal(b1-3)]GalNAc
# How it was run: as §1
# [34] = biological target: Neu5Ac(a2-3)Gal(b1-4)GlcNAc(b1-6)[Neu5Ac(a2-3)Gal(b1-3)]GalNAc
# How it was run: as §1
# [35] = biological target: Neu5Ac(a2-3)Gal(b1-4)[Fuc(a1-3)]GlcNAc(b1-3)GalNAc
# How it was run: as §1
# [36] = biological target: Neu5Ac(a2-6)GalNAc(b1-4)GlcNAc
# How it was run: as §1
# [37] = biological target: Neu5Ac(a2-8)Neu5Ac(a2-3)Gal(b1-4)GlcNAc
# How it was run: as §1
# [38] = biological target: Neu5Ac(b2-6)Gal(b1-4)GlcNAc
# How it was run: as §1
# Neu5Ac(b2-6)GalNAc = biological target: Neu5Ac(b2-6)GalNAc
# How it was run: as §1
binder,measurement,setting,value
B1,glycan array binding signal (z-score),Fuc(a1-2)Gal(b1-4)Glc6S,0.107
same,glycan array binding signal (z-score),[1],-0.236
same,glycan array binding signal (z-score),[2],-0.056
same,glycan array binding signal (z-score),[3],5.4
same,glycan array binding signal (z-score),[4],-0.183
same,glycan array binding signal (z-score),[5],-0.172
same,glycan array binding signal (z-score),Fuc(a1-4)GlcNAc,3.52
same,glycan array binding signal (z-score),Gal(a1-3)Gal(b1-3)GlcNAc,4.59
same,glycan array binding signal (z-score),[6],0.179
same,glycan array binding signal (z-score),[7],0.955
same,glycan array binding signal (z-score),[8],0.213
same,glycan array binding signal (z-score),[9],-0.277
same,glycan array binding signal (z-score),[10],0.083
same,glycan array binding signal (z-score),[11],-0.022
same,glycan array binding signal (z-score),[12],0.148
same,glycan array binding signal (z-score),[13],-0.267
same,glycan array binding signal (z-score),[14],0.595
same,glycan array binding signal (z-score),[15],0.088
same,glycan array binding signal (z-score),[16],1.25
same,glycan array binding signal (z-score),[17],0.053
same,glycan array binding signal (z-score),[18],0.126
same,glycan array binding signal (z-score),[19],-0.029
same,glycan array binding signal (z-score),[20],-0.219
same,glycan array binding signal (z-score),[21],-0.326
same,glycan array binding signal (z-score),Gal3S(b1-3)GlcNAc,-0.007
same,glycan array binding signal (z-score),[22],0.12
same,glycan array binding signal (z-score),GalNAc(a1-3)Gal,0.15
same,glycan array binding signal (z-score),GalNAc(b1-3)GlcNAc,-0.37
same,glycan array binding signal (z-score),GalNAc(b1-4)GlcNAc,0.33
same,glycan array binding signal (z-score),GalNAc6S(b1-4)GlcNAc,-0.071
same,glycan array binding signal (z-score),[23],-0.129
same,glycan array binding signal (z-score),[24],0.047
same,glycan array binding signal (z-score),[25],-0.052
same,glycan array binding signal (z-score),[26],1.03
same,glycan array binding signal (z-score),[27],-0.278
same,glycan array binding signal (z-score),Man(a1-3)[Man(a1-6)]Man,0.154
same,glycan array binding signal (z-score),[28],-0.262
same,glycan array binding signal (z-score),Neu5Ac(a2-3)Gal,-0.273
same,glycan array binding signal (z-score),[29],1.07
same,glycan array binding signal (z-score),[30],-0.4
same,glycan array binding signal (z-score),[31],-0.354
same,glycan array binding signal (z-score),[32],0.614
same,glycan array binding signal (z-score),Neu5Ac(a2-3)Gal(b1-4)Glc,2.91
same,glycan array binding signal (z-score),[33],-0.321
same,glycan array binding signal (z-score),[34],-0.43
same,glycan array binding signal (z-score),[35],0.695
same,glycan array binding signal (z-score),[36],-0.193
same,glycan array binding signal (z-score),[37],-0.54
same,glycan array binding signal (z-score),[38],-0.139
same,glycan array binding signal (z-score),Neu5Ac(b2-6)GalNAc,-0.216
